Unmarked numbers belong to inactive results. Entries that show only a call come without a potency. Calls of active or inactive are those of the source. Calls come from the whole dose curve; as a rule, active = well fitted cell-killing curve with a large enough effect in the repeat runs; inconclusive = weak or mixed curves, or effect the other way; inactive = flat fitted curve, though single readings scatter.
test: qHTS assay to identify small molecule HDAC inhibitors - cell viability counter screen (AID 1259365); conditions: HCT-116 viability, CellTiter-Glo ATP luminescence, 2 h; series mostly up to 92.4 µM; note: nearly all actives have a fitted effect of over 50% in size
Text: U.S. Tox21 Program National Center for Advancing Translational Sciences [NCATS] NIH Chemical Genomics Center [NCGC] U.S. Environmental Protection Agency [EPA] National Institutes of Environmental Health Sciences [NIEHS] National Toxicology Program [NTP] U.S. Food and Drug Administration [FDA] Tox21 Assay Overview: Histone deacetylases (HDACs) are a group of epigenetic enzymes that regulate gene expression by histone deacetylation. HDACs are capable of introducing epigenetic modifications and such aberrations contribute to the onset and progression of several human diseases, thus making HDACs a popular therapeutic target. For identifying endogenous class I/II HDAC inhibitors a homogenous, luminogenic HDAC I/II cell based assay was used to measure the relative activity of class I and II HDACs from cells. Wild type HCT-116 cells were used to screen Tox21 compound libraries for identifying class I/II HDAC inhibitors.
Tox21 Assay Protocol Summary: HCT-116 cells were dispensed at 1,500 per well in 5uL of culture medium into white solid bottom 1536-well plates (Greiner Bio-One, Monroe, NC) using a Multidrop Combi (Thermo Scientific, Waltham, MA) dispenser. The assay plates were incubated at 37 C and 5% CO2 for an overnight, and then 23nL of compounds dissolved in DMSO and positive control were transferred using a Pintool station (Wako, San Diego, CA). The assay plates were incubated at 37C and 5% CO2 for 2hr. After compound treatment, 4uL of CellTiter-Glo reagent (Promega Corporation, Madison, WI) was added to each well of the assay plates using Flying Reagent Dispenser (FRD, Aurora Discovery, San Diego, CA) and incubated the assay plates at room temperature for 30min. The luminescence signal was quantified using a ViewLux plate reader (Perkin Elmer, Shelton, CT).

SMILES | Potency | activity change, negative = cytotoxicity
O=S(=O)(c1ccccc1)c1ccc(Cl)cc1 | inactive | –
C(=C\c1ccccc1)/CN1CCN(C(c2ccccc2)c2ccccc2)CC1 | inactive | –
Nc1ccc(S(=O)(=O)O)cc1 | inactive | –
CC(=O)CC(c1ccc([N+](=O)[O-])cc1)c1c(O)c2ccccc2oc1=O (stereo not given) | inactive | –
CCC(Cc1ccccc1)(C(=O)c1ccc(N2CCOCC2)cc1)N(C)C (stereo not given) | inactive | –
C=CCOC(=O)/C=C\C(=O)OCC=C | inactive | –
CCC(=O)Oc1ccc(/C(CC)=C(\CC)c2ccc(OC(=O)CC)cc2)cc1 | inactive | –
O=C(CCCN1CCC(O)(c2ccc(Br)cc2)CC1)c1ccc(F)cc1 | inactive | –
CC[C@H](NC(=O)c1cc(F)ccc1NS(=O)(=O)c1cccc2cccnc12)c1ccccc1 | inactive | –
O=C(C(=O)c1ccccc1)c1ccccc1 | inactive | –
COc1cc2c(cc1OC)-c1cc(=Nc3c(C)cc(C)cc3C)n(C)c(=O)n1CC2 | inactive | –
Cc1ccc(/C=N/n2c(-c3ccccc3)csc2=S)cc1 | inactive | –
C/C=C/C=C/CCCCCCCO | inactive | –
CCCOC(=O)c1ccc(N)cc1 | inactive | –
COC(=O)c1cc(Cl)ccc1NS(=O)(=O)C(F)(F)F | inactive | –
O=C(NCCCN1CCOCC1)c1ccc(Cl)cc1 | inactive | –
CCn1nc(C)c2c1C(=O)NCC(c1ccc(O)cc1)=N2 | inactive | –
C=CC(C)(C)CC(=O)OC | inactive | –
CN(C)CCOC1=Cc2ccccc2Sc2ccc(Cl)cc21 | inactive | –
CC(C)(C)C(=O)C(Oc1ccc(Cl)cc1)n1ccnc1 (stereo not given) | inactive | –

SMILES | Potency | activity change, negative = cytotoxicity
N#C/C(=C1\SCC(c2ccccc2Cl)S1)n1ccnc1 (stereo not given) | inactive | –
CC(=O)Nc1ccccc1C | inactive | –
O=C(O)Cc1ccc(-c2ccccc2)cc1 | inactive | –
CC(C)CCCCCCOC(=O)CCCCC(=O)OCCCCCCC(C)C | inactive | –
CCC1(C)CC(=O)NC1=O (stereo not given) | inactive | –
CCCOCCOCCO | inactive | –
Cc1cc(O)c2c(O)c3c(O)cccc3cc2c1 | inactive | –
CCCCCCCCCCCCCCC[C@H](O)[C@@H](N)CO | inactive | –
Brc1cc(-c2ccc(Br)c(Br)c2Br)cc(Br)c1Br | inactive | –
[O]=[Bi] | – | -2.43% [at 8.39 µM]
CN(C(=O)C(Cl)Cl)c1ccc(OC(=O)c2ccco2)cc1 | inactive | –
Nc1nccs1 | inactive | –
C[Si]1(C)O[Si](C)(C)O[Si](C)(C)O1 | inactive | –
OCC1CC=CCC1 (stereo not given) | inactive | –
CCCCOC(=O)CCS | inactive | –
Cc1nccn1-c1ccc(Sc2cccc(C3(C(N)=O)CCOCC3)c2)cc1 | inactive | –
Cc1occc1C(=O)Nc1ccc(C(=O)N2CCC(F)(F)/C(=C\C(=O)N3CCC(N4CCCCC4)CC3)c3ccccc32)cc1 | inactive | –
CNC(=O)N(c1ccccc1)c1ccccc1 | inactive | –
N#C[C@@H]1C[C@@H]2C[C@@H]2N1C(=O)[C@@H](N)C12CC3CC(CC(O)(C3)C1)C2 | inactive | –
NC(=O)N(O)[C@@H]1COc2cc(OCc3ccccc3)ccc21 | inactive | –

Source: PubChem BioAssay (Tox21)
